High-throughput results: PubChem BioAssay, Broad Institute
Shown are actives, neighbours in structure and some others; about 8.1% of the full set was active somewhere.
MITF inh: blocks MITF activity | inhibition, % (concentration not given with the values) | AID 2240 | TRPM1 promoter luciferase, luminescence, 24 h | hit rate 0.28% among 37,000; in the data active means inhibition above about 85%; inconclusive means no clear call, values can overlap the other calls; inactive means below about 68%;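 further: human melanocyte line stably carrying TRPM1 promoter luciferase reporter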
NOMO-1 viab: STK33 inhibitor candidate reducing NOMO-1 cell viability | NOMO-1 AML viability, CellTiter-Glo luminescence, 72 h | inhibition, % (test concentration not listed) | hit rate 7.5% among 37,000; in the data active means inhibition above about 80%; inconclusive means no clear call, values can overlap the other calls
Hedgehog inh: blocks Sonic Hedgehog signaling. hit rate 2.1% among 22,000. inhibition, % (no concentration beside the values). Shh-LIGHT2 Gli-luciferase reporter, 30 h;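 active means mean inhibition across valid replicates above about 65%, limit read from the data; inconclusive means mean under the limit, yet half or more replicates past it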;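 further: pathway switched on by Shh-conditioned medium diluted 1 in 25 in low serum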
Hits are given with their value; n = inactive; u = inconclusive; x = not tested or not shown.

SMILES | MITF inh | NOMO-1 viab | Hedgehog inh
Cc1ccc(N(CC(=O)NCc2ccco2)S(=O)(=O)c2ccc(C)cc2)cc1 | n | n | n
Cc1cc(C)c2c(n1)sc1c(Sc3nnc(-c4ccncc4)o3)ncnc12 | n | n | x
C[C@H](CO)N1C[C@H](C)[C@H](CN(C)Cc2ccc(C(=O)Nc3ccccc3N)cc2)Oc2c(NC(=O)C3CCCCC3)cccc2C1=O | n | 126.7 | x
N#Cc1c(NC(=O)CN2CCN(Cc3ccccc3)CC2)sc2c1CCCC2 | n | n | x
C[C@H](CO)N1C[C@H](C)[C@@H](CN(C)Cc2ccc(-c3ccccc3)cc2)Oc2c(NC(=O)Nc3ccc(C(F)(F)F)cc3)cccc2C1=O | n | n | n
C[C@H]1CN([C@@H](C)CO)C(=O)Cc2cc(NC(=O)Nc3ccc4c(c3)OCO4)ccc2O[C@H]1CN(C)Cc1ccc(C(F)(F)F)cc1 | n | n | n
COc1ccc(Cl)cc1N1CCN(CCNC(=O)Nc2ccccc2C)CC1 | n | n | x
CC(C)c1ccc(NCC(O)CSc2ccccc2)cc1 (centres undefined) | n | 109.9 | n
COc1ccc(C(=O)CC2(O)C(=O)Nc3ccc(Cl)cc32)cc1OC (centres undefined) | n | n | x
O=C(CC1(O)C(=O)N(Cc2cccc3ccccc23)c2ccccc21)c1ccc(F)cc1 (centres undefined) | n | 84 | x
CS(=O)(=O)N(CC(=O)Nc1cccnc1)c1cccc(F)c1 | n | n | x
CC(NS(=O)(=O)c1ccccc1)C(=O)Nc1cc(Cl)ccc1Oc1ccccc1 (centres undefined) | n | n | x
C[C@@H]1CN([C@H](C)CO)C(=O)c2cccc(NC(=O)CCCCCC(=O)Nc3ccccc3N)c2O[C@@H]1CN(C)Cc1ccc(-c2ccccc2)cc1 | n | 125.5 | x
NC(=O)CSc1nnc(-c2cccnc2)s1 | n | n | x
CC1(C)CC[C@]2(C(=O)O)CC[C@]3(C)C(=CCC4[C@@]5(C)CC[C@H](O[C@@H]6O[C@H](CO)[C@@H](O)[C@H](O)[C@H]6O)C(C)(C)C5CC[C@]43C)[C@@H]2C1 (some centres undefined) | n | 120.3 | 89.1
CNC[C@H]1Oc2ccc(NS(C)(=O)=O)cc2CC(=O)N([C@@H](C)CO)C[C@H]1C | n | n | n
Cc1cc(=O)oc2cc(OC(C)C(=O)Nc3sc4c(c3C(N)=O)CCCC4)ccc12 (centres undefined) | n | n | x
C[C@@H]1CN([C@H](C)CO)C(=O)c2cccc(NC(=O)C3CC3)c2O[C@@H]1CN(C)Cc1ccc(Oc2ccccc2)cc1 | n | n | n
CCOc1ccc(NC(=O)CC2C(=O)NCCN2C(=O)c2ccccc2)cc1 (centres undefined) | n | n | x
O=C(/C=C/c1ccc(O)cc1)c1ccc(O)cc1O | n | n | n
C=C1CCC(O)/C(C)=C\CC(C(C)C)C(OC2OC(COC(C)=O)C(O)C(O)C2O)C1 (centres undefined) | n | n | n
Cc1oc2c(c1C(=O)NCCC(C)C)C(=O)c1ccccc1C2=O | u | 140.4 | 90.4
C[C@H](CO)N1C[C@H](C)[C@H](CN(C)Cc2ccc(-c3ccccc3)cc2)Oc2c(NC(=O)C3CCOCC3)cccc2C1=O | n | n | u
COc1ccc(OC)c(NC(=O)COc2cc(C)c(Br)c(C)c2)c1 | n | n | x
N#CC1=C(N)OC(C2CC2)=C(C#N)C1c1ccccc1Cl (centres undefined) | n | n | n
SMILES | MITF inh | NOMO-1 viab | Hedgehog inh
COc1ccccc1-c1cc(=O)c2ccccc2o1 | n | n | n
Cc1ccc(CN(CC(=O)O)S(=O)(=O)c2c(C)cc(C)cc2C)cc1 | n | n | x
COc1ccc(CN(C)C[C@@H]2Oc3ccc(NC(=O)Nc4ccc(C(F)(F)F)cc4)cc3C(=O)N([C@H](C)CO)C[C@@H]2C)cc1 | n | 114 | n
CC(=O)c1ccc(NC(=O)CSc2nnc3n(-c4ccccc4)c(=O)c4c5c(sc4n23)COC(C)(C)C5)cc1 | n | n | x
COc1ccccc1NC(=O)c1ccc(OCC(=O)Nc2cc(Cl)cc(Cl)c2)cc1 | n | 86 | x
CS(=O)(=O)N(CC(=O)Nc1ccccc1-c1ccccc1)c1ccc2c(c1)OCCO2 | n | n | x
Cc1ccc(-c2noc(CCC(=O)Nc3cccc([N+](=O)[O-])c3)n2)cc1 | n | n | x
C=CCN1C(=O)C(O)(CC(=O)c2ccc(OC)c([N+](=O)[O-])c2)c2ccccc21 (centres undefined) | n | 119 | x
C[C@@H]1CN([C@H](C)CO)C(=O)c2cc(NC(=O)NC3CCCCC3)ccc2O[C@@H]1CN(C)Cc1ccc(Oc2ccccc2)cc1 | n | n | 91
C[C@]12CCC3c4ccc(O)cc4CCC3C1C[C@@H](O)[C@@H]2O (some centres undefined) | n | n | u
OC(Cc1ccccc1)(c1ccccc1)c1ccccc1N=Cc1ccc2c(c1)OCO2 (centres undefined) | n | 91 | n
COc1cc(-c2oc3cc(O)cc(O)c3c(=O)c2O[C@@H]2O[C@H](CO)[C@@H](O)[C@H](O)[C@H]2O)ccc1O[C@@H]1O[C@H](CO)[C@@H](O)[C@H](O)[C@H]1O | n | n | n
CC1CCC(C(C)C)C(NC(=O)c2cccc3ccccc23)C1 (centres undefined) | n | 81.8 | n
Cc1ccc2c(CC(=O)Nc3cccc([N+](=O)[O-])c3)coc2c1C | n | n | x
C[C@@H]1CN([C@H](C)CO)C(=O)c2cccc(NC(=O)c3nc4ccccc4s3)c2O[C@@H]1CN(C)S(=O)(=O)c1ccccc1 | n | n | n
C[C@H](CO)N1C[C@H](C)[C@H](CN(C)Cc2ccc3c(c2)OCO3)Oc2ccc(NC(=O)Nc3ccc(C(F)(F)F)cc3)cc2CC1=O | n | 124 | n
Cc1ccccc1-c1nnc(SCC(=O)Nc2cc(C(F)(F)F)ccc2N2CCOCC2)o1 | n | n | x
COc1ccc(-n2c(C)nnc2SCC(=O)Nc2ccc(F)c(Cl)c2)cc1 | n | n | x
C=C1C(=O)O[C@@H]2/C=C(\C)[C@@H](OC(=O)C(O)C(C)C)C/C=C(/C)C[C@@H](OC(=O)/C(=C/CO)CO)[C@@H]12 (some centres undefined) | n | 121.4 | n
COc1ccc(NC(=O)Nc2cccc3c2O[C@@H](CN(C)C(=O)Nc2ccc(OC)cc2)[C@H](C)CN([C@H](C)CO)C3=O)cc1 | n | n | n
COCCNc1ncnc2c1oc1ccccc12 | n | n | x
O=C(/C=C/c1ccccc1)O[C@@H]1C[C@@](O)(C(=O)O)C[C@@H](O)[C@@H]1O | n | n | n
